Here are results for 69 compounds from ChEMBL document CHEMBL3988442, “University of Dundee, Small-Polar-MMV Screening Library” (2021).

The whole screen tested about 48,000 compounds, of which about 13,000 (27%) showed an effect of 50% or more. Some of the results follow.

This assay relates to Wolbachia pipientis. Put plainly: Anti-Wolbachia Cell-Based Screen. Format: functional. On the set-up: scale not given: in the data most compounds retested in dose-response had high values. As to conditions: 5 µM.
With `Cn1cccc(NC(=O)N2CCC(Cc3ccccc3)C2)c1=O` (centres undefined), the “Percent Effect” value is recorded as 25.6%. To `O=C1O[C@@H]2CN(c3ncccn3)C[C@@H]2N1CCCc1ccc(F)cc1` belongs 0.8552%; to `CCc1noc(C)c1C(=O)N1CCCN(Cc2cscn2)CC1`, 149%. As to `CN(CC(=O)Nc1cccc(F)c1)Cc1nc(N)nc(N(C)C)n1`, the “Percent Effect” value was found to be 5.267%. Take `O=C(NC1CCCC1)C1CCN(c2cc(-n3ccnc3)ncn2)CC1`: the “Percent Effect” value is -4.5%.

Turning to `COc1ccc(CN(C)Cc2nc3c(cnn3C)c(=O)[nH]2)cc1OC`, the “Percent Effect” value stood at 10.06%. The same measure for `CC(=O)N1N=C(c2ccccc2)OC1C(=O)NCCc1cccc(F)c1` (centres undefined): 137.5%; for `Cc1cc(C(=O)N(C)Cc2nc(-c3ccccn3)no2)c(C)o1`: -5.968%.

On to `O=C(O)C(F)(F)F.O=C(c1ccc(F)cc1)N1C[C@@H]2COC[C@]2(COc2cccnc2)C1`, for which the “Percent Effect” value was 125.5%. The same measure for `O=C(NC1CC1)c1cc(NC(=O)N2CCCC(O)C2)ccc1Cl` (centres undefined): -7.994%; for `CN(C)C1CCCN(C(=O)NCCNC(=O)C2CCCCC2)C1` (centres undefined): 2.915%.

As for `CC1CCN(Cc2ccc(CNC(=O)c3ccn(C)c(=O)c3)cc2)CC1`, the “Percent Effect” value was determined as 110.1%. The same measure for `CN(Cc1ccc(CCC(C)(C)O)cc1)Cc1cccnc1`: -22.62%; for `Cc1cnc(NS(=O)(=O)c2cccc(C#N)c2)s1`: -4.999%; for `Cc1ccc(CN2C[C@H]3C[C@H](C(=O)NCc4cccnc4)[C@@H](C2)O3)cc1`: 0.7721%.

Turning to `CCCc1nnc(NC2CCN(C3CCSCC3)CC2)o1`, the “Percent Effect” value was found to be -8.087%. With `Cc1nnc(CN(C)Cc2ccc(C(=O)Nc3sccc3C#N)cc2)o1`, the “Percent Effect” value turned out to be 8.936%. To `CC(C)NC(=O)N1C[C@H]2C[C@H](C(=O)N3CCCC3)[C@@H](C1)O2` belongs -51.72%; to `COc1ccc2c(c1)CCCN2C(=O)NCCc1cnn(C)c1`, -4.065%.

As to `CCc1cnc(CCNS(C)(=O)=O)s1`, the “Percent Effect” value worked out at 96.32%.

For `O=C1CCCCN1CCC(=O)N1CCCCC1c1ccc(F)cc1` (centres undefined), the “Percent Effect” value is on record as -7.872%.

Regarding `CC(C)OCC(=O)Nc1ccc(Oc2ccc3c(c2)OCO3)nc1`, the “Percent Effect” value turned out to be 77.43%. The same measure for `CC(=O)N1CCc2ccccc2C1CC(=O)NCc1nnc(C)o1` (centres undefined): -6.807%. To `CCn1c(C2CCCN(Cc3nccn3CCOC)C2)nn(C)c1=O` (centres undefined) belongs 3.298%; to `O=C(CN1CCCC1c1nc(Cc2ccc(F)cc2)no1)NC1CC1` (centres undefined), 6.491%; to `O=C(O)C(F)(F)F.c1cnc(N2CCCn3nnc(COCC4CC4)c3C2)nc1`, -15.27%.

As to `Cc1cc(S(C)(=O)=O)c(C)c(S(=O)(=O)NCC2CCCO2)c1` (centres undefined), the “Percent Effect” value was -7.327%. For `Cc1cc(CNC(=O)CN2CCN(C(=O)OC(C)(C)C)CC2)ccc1F`, the “Percent Effect” value was -110.5%. The same measure for `Cc1n[nH]c2ncc(CNC3CCN(Cc4ccccn4)CC3)cc12.Cl`: 0.2679%; for `Cc1cc(C)n(CC2CCCN2C(=O)Cc2c(C)noc2C)n1` (centres undefined): 2.87%. On to `CC(=O)N1CCC(c2nc(Cc3ccccc3)no2)C1` (centres undefined), for which the “Percent Effect” value is reported as -18.53%. The same measure for `COc1ccc2cc(C(=O)N3CCCCC3CC(N)=O)[nH]c2c1` (centres undefined): -6.391%; for `Cl.Cl.OC(CN1CCN(Cc2ccccc2)CC1)C1CC1` (centres undefined): 1.667%; for `CNC(=O)N1CC[C@H]2N(C)CC[C@@]2(C(=O)Nc2ccccc2)CC1`: 2.294%.

With `CCN(C)S(=O)(=O)N1CCC(C(O)c2ccc(Cl)cc2)CC1` (centres undefined), the “Percent Effect” value turned out to be 1.239%. To `Cc1nc(C2CCN(S(=O)(=O)c3ccc4c(c3)CCO4)CC2)n[nH]1` belongs 0.09354%.

For the compound `CN1CC(Oc2ccccc2)=NC(SCC(=O)Nc2ccccc2Cl)=N1`, the “Percent Effect” value is given as 15.6%. To `NC(=O)CN1CCC(C(=O)NCCn2cc(Cl)cn2)CC1` belongs 2.042%.

`O=C(O)c1ccccc1C1CCN(Cc2ccc(-c3cc[nH]n3)o2)C1` (centres undefined): the “Percent Effect” value is reported as 111.1%. To `COc1cccc2c1OCCCN(Cc1c[nH]nc1C(=O)O)C2` belongs 0.6416%; to `COC1CN(C(=O)CC(C)(C)C)CCC(=O)N(C)c2ccccc21` (centres undefined), 105.9%; to `COc1cccc(CN2CCCCC2Cn2nc(C)nc2C)c1` (centres undefined), 129.9%. The same measure for `COc1ccc(-c2cnc(CN3CCCC3Cn3cncn3)o2)cc1` (centres undefined): -4.543%. For `COc1ccc(C(=O)NS(=O)(=O)c2cncc(Br)c2)cc1OC`, the “Percent Effect” value is given as -20.98%. To `Cc1ccc(Cl)cc1-n1nnnc1C1(N2CCCC2)CCCC1` belongs -26.05%; to `CC(C)OCc1ccccc1CNC(=O)C(C)S(=O)(=O)C(C)C` (centres undefined), 93.94%. The same measure for `Cn1ncc2c(NC3CCCN(C(=O)C4CC4)C3)nc(C(C)(C)C)nc21` (centres undefined): 108.6%; for `c1cc(-c2ccc(CN3CCC4(CCNCC4)CC3)s2)[nH]n1`: 13.89%; for `CC(C)c1nnc2sc(CC3CCS(=O)(=O)CC3)nn12`: -25.36%.

With `CCc1sc(C(=O)Nc2cnn(CC(N)=O)c2)cc1C`, the “Percent Effect” value is given as -1.226%. Take `CCc1ccsc1C(=O)N1CCN(CC(C)O)CC1` (centres undefined): the “Percent Effect” value worked out at 130.8%. The same measure for `CC1CCCN1Cc1cccc(C(=O)Nc2ccc3c(c2)CCC3=O)c1` (centres undefined): 51.3%; for `Cc1ccc(-c2cn3c(n2)CO[C@@H](CNCc2nccs2)C3)cc1`: -9.469%. `Cc1sc2nc(SC(C)c3nc(C(C)C)no3)nc(N)c2c1C` (centres undefined): the “Percent Effect” value turned out to be 10.39%.

As for `Cc1nn(CN(Cc2ccsc2)C2CC2)c(=O)c2noc(C)c12`, the “Percent Effect” value is recorded as 0.1409%. To `c1cnc(NCc2noc3c2CN(C2CCOC2)CC3)nc1` (centres undefined) belongs -0.4343%; to `O=C(O)C1(Cc2cc(-c3cccc(F)c3)no2)CCOCC1`, -9.48%.

In the case of `CC(C)O[C@@H]1CC[C@H]2[C@H]1OCCN2C(=O)c1nn(C)c2ccccc12`, the “Percent Effect” value worked out at 112.4%. The same measure for `Cn1cc(CN2CCOC(c3nccnc3-c3cccc(F)c3)C2)cn1` (centres undefined): 187.6%. To `COc1cccc(S(=O)(=O)CCN2CCCC2c2ccc[nH]2)c1` (centres undefined) belongs -2.252%. To `CCS(=O)(=O)CC(=O)Nc1ccccc1N1CCc2ccccc21` belongs -1.356%; to `CC(C)NC(=O)[C@]12COC[C@H]1CN(Cc1cnn(C)c1)C2`, 82.27%; to `CNC(=O)c1ccc(N(C)C2CCC2)nn1`, -0.7532%.

For the compound `COCC(=O)N1CCCC(COc2ccccc2C)C1` (centres undefined), the “Percent Effect” value is listed as -17.48%. The same measure for `COC(=O)c1sccc1NC(=O)C1CCCN1C(=O)c1ccco1` (centres undefined): -17.58%. Consider `Cc1nc2ccccc2n(Cc2nnnn2C2CC2)c1=O`, for which the “Percent Effect” value is 11.64%. To `C[C@]1(O)CN(Cc2cccc(C(=O)O)c2)CC[C@@H]1Oc1cccc(F)c1` belongs 113.2%; to `O=C(N[C@H]1CCCC[C@@H]1O)c1ccc(-c2nc3ccccc3[nH]2)cc1`, 104%. For `CNc1ncc(CN(C)C2CCN(C(C)C)CC2)cn1`, the “Percent Effect” value was 131.8%.
